For 21 compounds, growth results are on record in PubChem BioAssay (NCI).

Experiment in all cases: NCI-60 one-dose screen, 48 h (100 = growth as untreated, 0 = no growth, -100 = all killed)
Conditions in all cases: 10 µM unless noted

In assay [1] the test system is NCI-H23 lung.
In assay [2] the test system is NCI-H226 lung.
Assay [3] deals with HOP-62 NSCLC.
Assay [4] relates to NCI-H460 lung.
Assay [5] has as its system HOP-92 NSCLC.
The test system of assay [6] is NCI-H522 lung.
Assay [7] concerns A549/ATCC NSCLC.
The subject of assay [8] is 786-0 renal.
Assay [9] deals with COLO 205 colon.

About 83,000 compounds went through this panel and 20% of them were active in at least one assay; those are over-represented in the sample as a whole.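 Note: values are percent growth. 100 is the growth of untreated cells, values between 100 and 0 indicate rising inhibition; between -100 and 0 indicates cell death.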 A number with no mark means an inactive call. The source made the active and inactive calls. Rule for the calls: active = growth percent below 10; inactive = the rest.

For `CS(=O)(=O)N1CCN(Cc2cc3nc(-c4cccc5[nH]ncc45)nc(N4CCOCC4)c3s2)CC1`, the growth in assay [1] was 37.7%; in [2] it was 39.3%; in assay [3], 30.9%; in assay [4], 23.2%; in [5] it was -17.1% (active); in [6], 20.8%. For the same compound, the figures for the growth in [7], in assay [8] and in [9] were 8.23% (active), -7.35% (active) and 1.08% (active), respectively.

With `COc1ccc(C2CC(=O)c3c(O)c(OC)c(OC)c(OC)c3O2)cc1O` (centres undefined), the growth in [1] is 33.8%; in assay [2], 89.2%; in assay [3], 61.9%; in assay [4] it was 3.01% (active); in [5], 79.5%; in [6] it was 13.1%. Moreover, the growth in assay [7] was 28.7%; in assay [8], 49%; in [9] it was 67.3%.

`COc1ccc(C(=O)N2c3ccccc3Sc3ccccc32)c(F)c1`: the growth was 32.4% in assay [1]; 46.1% in assay [2]; 37.1% in assay [3]; 12% in assay [4]; 42.3% in [5]; 0.479% (active) in assay [6]. Also, the growth in assay [7] is 27.2%; in [8] it was 23.1%; in assay [9], 8.26% (active).

On to `Cc1cc(C(=O)NOCCO)c(Nc2ccc(I)cc2F)n(C)c1=O`, for which the growth is 25.9% in assay [1]; 71.2% in assay [2]; 38.9% in assay [3]; 66.6% in assay [4]; -21.5% (active) in [5]; 55% in assay [6]. For the same compound, the growth was 32.8% in assay [7], 71.3% in assay [8] and 4.04% (active) in assay [9].

Turning to `CCc1nc2cc(/C=C/C(=O)NO)c(F)cc2c(=O)n1CCc1ccccc1`, the growth was -5.22% (active) in [1]; 3.63% (active) in [2]; -4.23% (active) in assay [3]; 3.81% (active) in [4]; 7.39% (active) in [5]; 10.6% in [6]. Besides, the growth in assay [7] is -2.46% (active); in assay [8] it was 0.452% (active); in [9], -33.1% (active).

For `CN1CCN(CCCOc2cccc3nc(Nc4ccc(Cl)c(C(F)(F)F)c4)ccc23)CC1`, the growth in assay [1] was 18.8%; in assay [2] it was 77.1%; in [3] it was 15.5%; in assay [4], -19.3% (active); in assay [5], 10.2%; in [6], -40.6% (active). Besides, the values for the growth in assay [7], in assay [8] and in [9] were 6.87% (active), -42.9% (active) and -61.6% (active), respectively.

Consider `CN1CCN(c2nc(NCCNc3ccnc4cc(Cl)ccc34)c3ccccc3n2)CC1`, for which the growth in assay [1] was 44.9%; in [2], 62%; in assay [3], 13.7%; in assay [4], 11.6%; in assay [5], 53%; in assay [6] it was -20.2% (active). Further, the results for the growth in assay [7], in assay [8] and in [9] were 1.62% (active), -33.3% (active) and -62.6% (active), respectively.

For the compound `COC(=O)Nc1nc2ccc(C(=O)c3ccc(N(C)C4COC4)cc3)cc2[nH]1`, the growth was 30.5% in [1]; 67.2% in [2]; 10.2% in assay [3]; 3.28% (active) in [4]; 46.8% in assay [5]; -31.5% (active) in [6]. For the same compound, the growth was 14.9% in [7], 27.8% in [8] and -38.8% (active) in assay [9].

As to `CCNC(=O)Nc1nc2ccc(Oc3ccnc(C(=O)NC)c3)cc2s1`, the growth was 90.1% in assay [1]; 84.5% in assay [2]; 76.1% in assay [3]; 73.4% in assay [4]; 70.6% in assay [5]; 56.6% in [6]. In addition, the growth in assay [7] was 62.4%; in assay [8], 88.3%; in assay [9] it was 56.1%.

Turning to `Cc1csc(-c2nnc(Nc3ccc(Oc4ncccc4-c4ccnc(N)n4)cc3)c3ccccc23)c1`, the growth is 54.6% in assay [1]; 72.5% in [2]; 14.6% in [3]; 25.3% in [4]; 85.5% in assay [5]; 30.8% in assay [6]. Also, the values for the growth in assay [7], in assay [8] and in assay [9] were 26.6%, 67.9% and -4.72% (active), respectively.

For `COc1cc2c(cc1OCCCCN1CCN(CC(=O)Nc3ccc(Cl)cc3C(=O)c3ccccc3Cl)CC1)N=CC1CCCN1C2=O` (centres undefined), the growth in assay [1] was -14% (active); in assay [2], -88.1% (active); in assay [3], -88.8% (active); in assay [4], -56.2% (active); in [5], -85.6% (active); in assay [6], -83.4% (active). In addition, the growth in assay [7] was -69.5% (active); in assay [8] it was -94.2% (active); in assay [9] it was -61.4% (active).

`COc1cc(-c2nc(C(=O)Nc3ccc(C)cc3)nn2-c2ccc(F)c(F)c2)cc(OC)c1OC`: the growth in assay [1] was 97.1%; in assay [2], 102%; in assay [3], 86%; in assay [4], 106%; in assay [5], 114%; in assay [6], 48%. Also, the growth in assay [7] is 96.2%; in assay [8], 98.6%; in [9] it was 95.8%.

Take `COc1cc2c(c(OC)c1)C1c3ccccc3NC(=O)N1CC2` (centres undefined): the growth in [1] is 24%; in assay [2], 51.5%; in assay [3] it was 51.6%; in [4] it was 11.3%; in assay [5] it was 28.7%; in assay [6], 39.6%. For the same compound, the growth in assay [7] is 22.7%; in assay [8], 41.4%; in [9], 16.1%.

Take `Nc1ncnc2c1c(-c1cccc(OCc3ccccc3)c1)cn2C1CC(CN2CCC2)C1` (centres undefined): the growth in assay [1] was 33.6%; in [2], 40.1%; in assay [3], -29.5% (active); in [4], 21.9%; in [5], -21% (active); in assay [6] it was -23.6% (active). Moreover, the figures for the growth in [7], in assay [8] and in [9] were 4.8% (active), -70.4% (active) and -66.7% (active), respectively.

In the case of `COc1cnc2c(c1)C(=O)c1c-2n(CCCNC2=NCCS2)c(=O)c2cc(Cl)ccc12`, the growth in assay [1] is -52.4% (active); in assay [2] it was 46.9%; in [3], -78.9% (active); in assay [4], -80.3% (active); in assay [5], 77.6%; in assay [6] it was -64.7% (active). For the same compound, the growth in assay [7] was -89.6% (active); in [8], -96.7% (active); in [9] it was -74.3% (active).

On to `N#Cc1c(-c2ccc(C(F)(F)F)cc2)c(F)c(NCCC2CCC(O)C2)n2c1nc1ccccc12` (centres undefined), for which the growth is 72.5% in assay [1]; 69.2% in [2]; 59.2% in assay [3]; 42% in assay [4]; 32.5% in assay [5]; 65.7% in [6]. Also, the growth in [7] is 52.8%; in assay [8], 69.4%; in assay [9], 41.1%.

Regarding `Cc1ccccc1N1C(c2ccccc2)=NNC12C=CC(=O)C=C2Cl` (centres undefined), the growth in [1] was 98.1%; in assay [2] it was 115%; in assay [3] it was 98.3%; in assay [4], 115%; in assay [5], 114%; in [6] it was 95.2%. In addition, the growth in [7] was 75.5%; in assay [8], 106%; in assay [9], 99.3%.

As to `Cc1ccc(-n2nc(C(C)(C)C)cc2NC(=O)NCc2cc(F)ccc2Oc2ccc3c(cnn3CCO)c2)cc1`, the growth in [1] is 20.8%; in assay [2], 21.1%; in [3] it was 26.1%; in assay [4], 25.8%; in assay [5], 19.5%; in assay [6], 4.27% (active). The growth was 19.4% in [7], 29.1% in assay [8] and -13% (active) in assay [9].

Take `c1ccc2c(c1)CCN(NCCN1CCCC1)C2`: the growth is 86.7% in assay [1]; 88.8% in assay [2]; 75.4% in assay [3]; 107% in [4]; 80.4% in [5]; 91.3% in assay [6]. The growth in [7] is 85.5%; in assay [8] it was 101%; in assay [9], 91.8%.

As for `CNC(=O)c1cc(Oc2cccc3nc(Nc4ccc(Cl)c(F)c4)ccc23)ccn1`, the growth in assay [1] is 62.4%; in assay [2] it was 43.4%; in assay [3], 34.8%; in [4] it was 60.6%; in [5] it was 9.48% (active); in assay [6], 52.7%. Besides, the growth is 61.3% in [7], 41.7% in [8] and 84.3% in assay [9].

For `[2H]C1([2H])[C@H](C)O[C@H](C)C([2H])([2H])N1c1ccc(NC(=O)c2cccc(-c3ccc(OC(F)(F)F)cc3)c2C)cn1`, the growth is 58.5% in assay [1]; 58.7% in assay [2]; 77.7% in [3]; 85.1% in assay [4]; 8.86% (active) in assay [5]; 44.7% in assay [6]. In addition, the growth in [7] was 68.9%; in [8], 74.1%; in [9], 81.6%.
